The list is not random: actives were taken first. Their share in the collection is about 7.5%.
SMN2 splice up: SMN2 splice variant enhancement. AID 1458. HEK293 SMN2-luciferase splicing reporter, luminescence, 30-36 h. Potency, µM (highest dose often 46.1 µM), for inactives: at the highest dose activity change, positive = activation, usual class: activators. 2.8% of 210,000 active; note: % of control where 0% means no effect; nearly all actives have a fitted effect of over 55% in size
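qHTS luciferase splicing reporter: luminescence rises when SMN2 exon 7 is included in transfected HEK293 cells. Compound exposure lasted 30-36 h at 37C, with 4.5 mM final sodium butyrate as control, followed by a ONE-Glo read.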
Rab9 promoter act: activates the Rab9 promoter; Potency, µM (top dose mostly 9.22 µM), inactives show at the top dose activation, negative = inhibition, hits mostly activators; 2.8% of 320,000 active; AID 485297; Huh7 Rab9 promoter-luciferase reporter, luminescence, 24 h; note: % of control where 0% means no effect; nearly all actives have a fitted effect of over 60% in size
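Huh7 cells stably carrying Rab9 promoter–luciferase reporter, plated 1500 cells/well, compound added after 2 h and incubated 24 h at 37 °C; luciferase luminescence then read after 10 min with detection reagent.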
FLuc counter: counter-screen for miR-21 project: firefly luciferase inhibitors or activators | P08659 | purified FLuc, Km substrates, luminescence inhibition | Potency, µM (series often up to 57.5 µM), for the others: top-dose activity change, negative = inhibition, actives largely listed as inhibitors | 6.9% of 360,000 active | AID 588342;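 note: plate controls were vehicle for no effect and reference inhibitor for full effect; nearly all actives have a fitted effect of over 55% in size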
Target sequence (P08659 whole entry, looked up): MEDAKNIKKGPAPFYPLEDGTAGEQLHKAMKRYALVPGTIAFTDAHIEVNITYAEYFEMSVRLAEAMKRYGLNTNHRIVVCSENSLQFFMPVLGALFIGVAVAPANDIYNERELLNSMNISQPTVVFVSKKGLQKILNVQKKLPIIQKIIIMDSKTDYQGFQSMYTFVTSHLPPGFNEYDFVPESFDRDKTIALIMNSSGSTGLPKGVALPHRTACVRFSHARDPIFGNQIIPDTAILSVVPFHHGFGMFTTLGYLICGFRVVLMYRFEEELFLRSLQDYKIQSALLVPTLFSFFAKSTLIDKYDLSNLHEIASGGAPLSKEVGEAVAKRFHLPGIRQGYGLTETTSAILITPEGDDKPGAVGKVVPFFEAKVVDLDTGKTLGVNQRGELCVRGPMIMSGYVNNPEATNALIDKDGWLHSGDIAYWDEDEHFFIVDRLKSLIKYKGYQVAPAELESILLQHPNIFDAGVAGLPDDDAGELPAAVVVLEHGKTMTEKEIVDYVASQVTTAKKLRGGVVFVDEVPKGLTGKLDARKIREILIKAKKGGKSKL
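Purified P. pyralis luciferase (10nM final) with 10uM D-luciferin and 10uM ATP (Km levels) in 50mM Tris acetate pH 7.5, 10mM Mg acetate, 0.01% Tween-20, 0.05% BSA; qHTS 6-point titration, ~60 µM downward; luminescence read.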
KinaseGlo FLuc: Kinase-Glo luciferase inhibition (counter-screen); Kinase-Glo luciferase, ATP luminescence, 8 min; Potency, µM (series often up to 38.3 µM), for the others: at the highest dose activity change, negative = inhibition, most hits filed as inhibitors; 0.28% of 200,000 active; AID 1379; note: % is set by controls: 0 for no effect and ±100 for the full control effect; nearly all actives have a fitted effect of over 60% in size
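Inhibition of Kinase-Glo luciferase light generation was assessed at 10 uM ATP in pH 7.2 imidazole buffer, with luminescence measured after eight minutes at ambient temperature.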
NPC1 promoter act: NPC1 promoter activation | Huh7 NPC1 promoter luciferase reporter, 24 h | AID 485313 | Potency, µM (highest dose often 9.22 µM), for the others: at the top dose activation, actives largely listed as activators | 2.4% of 320,000 active; note: % of control where 0% means no effect; nearly all actives have a fitted effect of over 60% in size
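Quantitative HTS used a cell-based reporter: Huh7 cells stably bearing the NPC1 promoter upstream of luciferase were treated with compounds for 24 h, and promoter activation was read as luminescence.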
ELG1 genotoxic: inducers of genotoxicity in HEK293T ELG1-luciferase cells. HEK293T ELG1-luciferase reporter, luminescence, 16 h. Potency, µM (highest dose often 46 µM), inactives show at the top dose activity change, positive = activation, most hits filed as activators. 1.3% of 330,000 active. AID 504466; note: % of control where 0% means no effect; nearly all actives have a fitted effect of over 60% in size
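HEK293T cells expressing luciferase-tagged ELG1 were exposed to compound or DMSO vehicle for 16 hr at 37 °C and 5% CO2. Luciferase activity was then measured with ONE-Glo after 30 min at room temperature.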
The depositor's hits bear a star; ? = inconclusive; . = not tested or not shown. Calls come from the whole dose curve; as a rule, active = well fitted curve in the direction sought with a large enough effect; inconclusive = small, poorly fitted or top-dose-only effect, or another doubt; inactive = no such curve, though single readings can be large; an effect the other way counts as inactive or inconclusive. Potency is the fitted concentration of half-maximal effect.

SMILES | SMN2 splice up | Rab9 promoter act | FLuc counter | KinaseGlo FLuc | NPC1 promoter act | ELG1 genotoxic
Cn1cnc(S(=O)(=O)N2CCCC(C(=O)NCc3ccc(F)cc3)C2)c1 (configuration not stated) | . | . | 0% | . | . | .
CCCOc1ccc(/C=N/O)cc1 | -2% | 18% | ? | 4% | 11% | -2%
CC(C)NC(=O)C(=O)NCCCN1CCOCC1 | . | -8% | -2% | -4% | -5% | 0%
Cc1cccnc1NC(=O)c1ccc(Cl)c(S(=O)(=O)N2CCCCC2)c1 | . | 3% | 3% | . | -5% | 6%
Cc1ccc(O)c(-c2cc(-c3ccccc3C)[nH]n2)c1 | 27% | -1% | ? | 3% | -3% | 1%
Cc1ccsc1C(=O)OCC(=O)c1ccc(OC(F)F)cc1 | . | ? | 1.1µM* | . | 3% | 2%
O=C(O)/C=C/C(=O)Nc1ccc(-c2ccccc2)cc1 | 21% | 28% | 6.7µM* | 1% | 16% | 14%
Cc1ccccc1NC(=O)c1sc2nc(N3CCOCC3)c3c(c2c1N)CC(C)(C)OC3 | -5% | . | -3% | . | . | .
CC1CCCCC1NC(=S)Nc1ccc(SC(F)F)cc1 (configuration not stated) | ? | 9% | 21µM* | -3% | 5% | -13%
CC1CCC(NC(=O)CN2C(=O)NC(C)(C)C2=O)CC1 (configuration not stated) | . | -8% | -1% | . | 1% | 0.12µM*
O=C(CCN1C(=O)c2ccccc2C1=O)Nc1nc2ccccc2s1 | 15% | 1% | 19µM* | 0% | 8% | 16%
COc1ccc(C2CC(=O)c3cc(-c4nc(-c5cccc(Cl)c5)cs4)c(=O)[nH]c3C2)cc1OC (configuration not stated) | 2% | . | 8% | . | . | .
CC(=O)N1CC=CC1(CC(C)C)C(=O)NCC1CC1 (configuration not stated) | ? | . | . | -1% | . | .
Cc1cc(N=Nc2ccc(C)c(N=Nc3cc(C)c(N)cc3N)c2)c(N)cc1N | . | 2.8µM* | 0.54µM* | . | 2.8µM* | 2.3µM*
Cc1cc(C)nc(Nc2n[nH]c(-c3ccc(C(C)(C)C)cc3)n2)n1 | -56% | -4% | 1.7µM* | -5% | 12% | 3%
CC(C)CC(=O)NC1(C(F)(F)F)C(=O)Nc2c1c(=O)[nH]c(=O)n2-c1ccccc1 (configuration not stated) | ? | . | 3% | . | . | .
CCC(C)NC(=O)CSc1nnc(-c2ccc(Cl)cc2)n1N (configuration not stated) | -8% | -5% | -2% | 2% | -6% | -3%
COc1ccccc1-n1c(C)cc(/C=C2/C(=N)N3C(=NC2=O)SN=C3S(C)(=O)=O)c1C | -14% | ? | 0.67µM* | -2% | ? | ?
O=C(CCCn1c(=O)c2cccn2c2cccnc21)Nc1ccccc1C(F)(F)F | . | . | -2% | . | . | .
S=c1nc(COc2ccccc2)[nH]c2ccccc12 | . | ? | 24µM* | . | ? | 16%
C/C(=N\NC(=O)c1cc(O)ccc1O)c1cccc(NC(=O)c2cccc(Cl)c2)c1 | . | 4% | 8.5µM* | . | 1% | 7%
Cc1cc(=O)[nH]c2c(C)cc(S(=O)(=O)N3CCCCC3)cc12 | . | -10% | 0% | . | -10% | 16µM*
O=C(/C=C/Sc1ccccc1)c1ccc(Cl)cc1 | 8% | 2% | 1.1µM* | -9% | 4% | ?
CCC(=O)Nc1cccc(NC(=O)c2cc3ccccc3o2)c1 | ? | 0.71µM* | 2.4µM* | -14% | 2µM* | ?
Cc1ccnc(NC(=O)c2ccccc2NC(=O)c2ccc(Cl)cc2Cl)c1 | . | -14% | 12µM* | . | -23% | ?
Cc1cccc(NC(=O)c2c(O)c3ccccc3n(C)c2=O)c1 | . | 2µM* | ? | . | 2.8µM* | ?
Brc1cccc(-c2nnn3c2nc(NCc2ccc4c(c2)OCO4)c2ccccc23)c1 | 14µM* | . | -8% | . | . | .
Cc1cccc(-n2ccnc2SCC(=O)Nc2ccccc2C(F)(F)F)c1 | . | . | -16% | . | . | .

Screens from PubChem BioAssay.
